Screens as filed in PubChem.
NALP3 yeast inh = blocks the NALP3 inflammasome reconstituted in yeast; Yeast reconstituted NLRP3/ASC/caspase-1, beta-gal luminescence, 24 h; inhibition, % at 10 µM; actives 0.39% (n = 330,000);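 active means inhibition of 50% or more; inactive means inhibition below 50%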
SKKanGAS inh = SKKanGAS growth inhibition. S. pyogenes SKKanGAS, kanamycin growth, BacTiter-Glo, 6 h. actives 1.3% (n = 300,000). inhibition, % at 7.5 µM;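 active means mean replicate score, as percent of positive control median, at least 50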;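 further: strain carries kanamycin resistance gene driven by streptokinase promoter and grows in 40 µg/ml kanamycin; loss of luminescence reflects streptokinase promoter inhibition or plain growth inhibition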
tim10-1 inh = growth inhibitors of tim10-1 mutant yeast | S. cerevisiae tim10-1 ts strain growth, BacTiter-Glo, 24 h | actives 2.2% (n = 330,000) | inhibition, % at 20 µM;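 active means inhibition of at least 40%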;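 further: mutant grown at 25 °C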
TIM10 inh = inhibits growth of TIM10 yeast strain | actives 1.4% (n = 330,000) | inhibition, % at 10 µM | S. cerevisiae TIM10 strain growth, BacTiter-Glo luminescence, 24 h | AID 463195;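 active means inhibition of 40% or more at the single tested concentration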;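 further: wild-type TIM10 isogenic control strain grown at permissive 25 °C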
tim23-1 inh = tim23-1 yeast growth inhibition; S. cerevisiae tim23-1 growth, BacTiter-Glo luminescence, 24 h; inhibition, % at 20 µM; actives 1.3% (n = 330,000); AID 463212;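 active means growth inhibition of the mutant yeast at or above 50%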;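 further: temperature-sensitive mutant grown at 25 °C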
NALP1 yeast inh = blocks the NALP1 inflammasome reconstituted in yeast. S. cerevisiae NALP1/ASC/caspase-1 growth, X-gal OD620, 72 h. inhibition, % at 10 µM. actives 0.61% (n = 280,000). AID 2071; in the data active means inhibition mostly above about 24%, no sharp cut-off; inactive means mostly below about 32%
tim10 confirm = TIM10 yeast growth inhibition, confirmed | shares compounds with TIM10 inh | S. cerevisiae tim10 strain growth, BacTiter-Glo luminescence, 24 h | inhibition, % at 10 µM | actives 63% (n = 4,600) | AID 463215;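 active means inhibition of yeast growth at or above a set limit in either of two replicates at 10 µM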; further: this counterscreen used the strain with wild-type TIM10
Numbers stand for hits; i = inactive; nt = not tested or not shown. In the library only some 4.9% were active in any assay of this set; here they are far more common.

SMILES	NALP3 yeast inh	SKKanGAS inh	tim10-1 inh	TIM10 inh	tim23-1 inh	NALP1 yeast inh	tim10 confirm
Cc1ccccc1NC(=S)NC(=O)CCc1ccccc1	i	i	i	44.2	i	i	35.5
COc1cccc(CC2(CO)CCN(S(=O)(=O)c3ccc(OC)cc3OC)CC2)c1	i	i	i	i	i	i	nt
Cc1nn(-c2ccccc2)c(N)c1N=Nc1ccc(Cl)cc1	i	i	i	44	i	i	32
CCOC(=O)N/N=C/c1ccccc1OCc1ccc(Cl)cc1	i	i	i	44	i	i	33
Cc1cc(OCc2cccc(S(=O)(=O)N3CCOCC3)c2)ccc1Cl	i	nt	i	49.5	i	nt	i
N#Cc1ccccc1CN1C(=O)NC2(CCCCCC2)C1=O	i	i	i	i	i	i	nt
CCOC(=O)CCS(=O)(=O)c1nc(-c2ccccc2)cc(C(F)(F)F)n1	i	i	i	51.9	i	i	57.8
COC(=O)[C@@H]1C[C@@]2(Br)c3ccccc3N(S(=O)(=O)c3ccccc3)[C@H]2N1C(=O)OC	i	i	i	i	i	nt	nt
COc1cc(NC(=S)Nc2cccc(C)n2)cc(OC)c1OC	i	i	i	47	i	i	30
CNC(=O)c1cc2c(ccc3ccccc32)o1	i	i	i	61.3	i	i	58.7
C=CCOC(=O)C1=C(C)NC(=S)NC1/C=C/c1ccccc1 (configuration not stated)	i	i	i	43.3	i	i	i
CCOC(=O)c1c(CN2CCOCC2)n(-c2ccccc2)c2cc(Br)c(O)c(CN(C)C)c12	i	i	i	57	i	i	40
COc1ccc2ccccc2c1/C=N/NC(=S)Nc1cc(S(=O)(=O)N2CCOCC2)ccc1N1CCOCC1	i	i	i	i	i	i	nt
Cc1nn(C)c(C)c1NS(=O)(=O)c1ccc(Cl)s1	i	nt	i	i	i	nt	nt
Cc1cc(C)c(C2=Nn3c(C)nnc3SC2C)cc1C (configuration not stated)	i	i	i	i	i	i	nt
OCCNc1nc(Nc2ccc(Br)cc2)nc2ccccc12	i	i	i	43.5	i	i	i
c1coc(CNc2c3c(nc4ncnn24)CCCC3)c1	i	i	i	i	i	i	nt
Cc1c(C(=O)NC(=S)Nc2ccccc2N2CCCC2)cccc1[N+](=O)[O-]	i	i	i	42.1	i	i	31.8
CC(C)CN1C(=O)c2ccc(NC(=O)c3ccccc3F)cc2C1=O	i	i	i	i	i	i	nt
O=C(c1ccc([N+](=O)[O-])o1)N1CCN(c2nc3ccc(F)cc3s2)CC1	i	i	i	40	i	nt	81
COc1ccc(C(=O)Nn2c(C)nc3ccccc3c2=O)cc1Br	i	i	i	i	i	i	nt
O=C(c1cc(-c2cccs2)on1)N1CCN(C(c2ccccc2)c2ccccc2)CC1	i	i	i	50	i	i	31
NC(=O)CC[C@H](NC(=O)OCc1ccccc1)C(=O)OCc1ccc(Cl)cc1	i	i	i	45.5	i	i	i
Cc1ccc(/C=C/C(=O)Nc2sc(C)c(C)c2C(=O)OC(C)C)o1	i	i	i	i	i	i	nt
CC(C)(C)NC(=O)C[C@H]1C[C@H](C(=O)N2CCOCC2)[C@@]2(CCC3CCCC3)c3[nH]c4cc(-c5ccco5)ccc4c3CCN2C1=O	nt	nt	i	i	i	nt	nt
SMILES	NALP3 yeast inh	SKKanGAS inh	tim10-1 inh	TIM10 inh	tim23-1 inh	NALP1 yeast inh	tim10 confirm
O=C(c1cnccn1)N1CCc2c([nH]c3ccccc23)C1c1cccc(Cl)c1 (configuration not stated)	i	i	i	41	i	i	i
Cc1c(C(=O)NCc2ccc(F)cc2)c(-c2ccccc2)nn1-c1ccccc1	i	i	i	43.3	i	i	36.9
CCn1c(SC/C=C/c2ccccc2)nnc1-c1cccs1	i	i	i	i	i	i	nt
COc1ccc2occ(C(=O)c3cccs3)c2c1	i	i	i	42	i	i	39
COc1cccc(-c2cc(C(=O)N3CCN(C(c4ccccc4)c4ccccc4)CC3)no2)c1	i	i	i	57	i	i	44
COC(=O)CCS(=O)(=O)c1nc(-c2ccccc2)cc(C(F)(F)F)n1	i	i	i	45.0	i	i	31.3
O=C(O)C1CCN(C(=O)CCN2C(=O)S/C(=C\c3ccccc3)C2=O)CC1	i	i	i	i	i	i	nt
CCOc1ccc(C(=O)NCC(=O)OCc2cc(C(C)=O)ccc2OC)cc1	i	i	i	i	i	i	nt
Cc1ccc(CNS(=O)(=O)c2ccc(F)c(F)c2)n1C	i	i	i	i	i	i	nt
COc1cccc(-c2cc(C(=O)N3CCN(C(=O)c4ccco4)CC3)on2)c1	i	i	i	47	i	i	i
Cc1ccc(C(c2nnnn2C2CCCC2)N2CCN(c3nc4ccccc4s3)CC2)cc1 (configuration not stated)	i	i	i	56	i	nt	i
O=C(Cc1ccc(Cl)cc1)NC(=S)Nc1ccccc1N1CCOCC1	i	nt	i	41.9	i	i	34.2
N/C(Cn1cncn1)=N\NC(=O)C(=O)Nc1cccc(C(F)(F)F)c1	i	i	i	i	i	i	nt
Oc1ccc(Cl)cc1CNc1ccc(Br)cn1	i	i	i	47	i	i	i
CCOc1ccc2nc(NCCNC(=O)c3cc(OC)c(OC)c(OC)c3)c(C#N)cc2c1	i	i	i	i	i	i	nt
CCCCCOc1ccc(C(O)C(CN2CCOCC2)c2ccccc2)cc1 (configuration not stated)	i	i	i	i	i	i	nt
CC1=C/C(=N\NC(=S)NCCc2ccccc2)CC(C)(C)C1	i	52	i	43	i	i	i
O=C(NCc1nc(-c2ccc(Cl)cc2)no1)c1ccc2c(c1)OCO2	i	i	i	43	i	i	i
C=CCN1c2ccccc2C(=O)C(C)S1(=O)=O (configuration not stated)	nt	nt	i	i	i	nt	nt
COc1cccc(/C=N/NC(=O)c2cc(-c3ccccn3)nc3ccccc23)c1O	i	nt	i	44.6	i	nt	i
O=C(COc1ccc2c(c1)oc(=O)c1ccccc12)NCCN1CCOCC1	i	i	i	i	i	i	nt
CCOC(=O)C1CCCN(C(=O)c2cccc(S(=O)(=O)N(C)c3ccc(C)cc3)c2)C1 (configuration not stated)	i	nt	i	i	i	nt	nt
CCOC(=O)N1CCN(C(=O)CN(C2CCCCC2)S(=O)(=O)c2c(C)cc(C)cc2C)CC1	i	i	i	40.8	i	i	i
COc1ccc(-c2cc(C(=O)N3CCN(c4ccccc4)CC3)no2)cc1OC	i	i	i	42	i	i	i
Cc1cccc(/C(N)=N/OC(=O)Cc2cccs2)c1	i	i	i	i	i	i	nt
COc1ccc(C2=C(N)c3ccccc3C2=O)cc1	i	i	i	i	i	i	nt
CCN(CC)c1ccc2cc(/C(N)=N/NC(=O)c3cccs3)c(=O)oc2c1	i	i	i	47.1	i	nt	36.8
